NS1 inh: qHTS Assay for Inhibitors of Influenza NS1 Protein Function | 270,000 tested, 0.4% active | Potency, µM (highest dose often 46.1 µM) | AID 2326, 2010; note: actives are rising curves; nearly all actives have a fitted effect of over 50% in size
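Growth recovery, yeast-based: influenza A NS1 expressed in S. cerevisiae causes slow growth, and suppressors are detected by OD600. The parent strain without NS1 is used as positive control.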
CHX counter: Cycloheximide Counterscreen for Small Molecule Inhibitors of Shiga Toxin; max response, %; cell reporter, cycloheximide protein synthesis inhibition counterscreen; 300,000 tested, 12% active; in the data active = max response mostly above about 13%, no sharp cut-off; inactive = mostly below about 14%; note: read at 38.3 µM for the half of the compounds with a filed dose
SARS PLP yeast: qHTS of Yeast-based Assay for SARS-CoV PLP; 330,000 tested, 0.19% active; AID 485353, 2010; S. cerevisiae expressing SARS-CoV PLpro, growth rescue; Potency, µM (series often up to 32.9 µM), usual class: activators; note: nearly all actives have a fitted effect of over 55% in size
Shiga toxin inh: A qHTS for Small Molecule Inhibitors of Shiga Toxin. Vero cells, Shiga toxin protein synthesis inhibition reporter. inhibition, % at 38.7 µM. 290,000 tested, 9.2% active; in the data active = inhibition mostly above about 28%, no sharp cut-off; inactive = mostly below about 43%
Large screens that a line does not name were inactive; ! = not active in a repeat. Only some compounds are listed: those with a hit (about 12% of all), similar ones and a draw of the others. Unless noted, calls come from the whole dose curve.

COc1cccc(C(=O)C2CN(c3ccccc3)CC2c2ccc(Cl)cc2)c1 (centres undefined)	CHX counter 22.5
COc1ccc(CNC(=O)COC(=O)c2cc(-c3cccs3)nc3ccccc23)cc1OC	none
O=Cc1cccn1-c1nccc(-c2ccco2)n1	none (no result: NS1 inh)
S=c1nc(COc2ccccc2)[nH]c2ccccc12	CHX counter 58, Shiga toxin inh 116
Nc1nc(NCc2ccco2)nc(Nc2ccc(F)cc2)c1[N+](=O)[O-]	none
CCn1c(SCC(N)=O)nnc1-c1ccc2[nH]c(C)c(C)c2c1	none
CC1C/C(=N/NC(=O)c2cccc(F)c2)c2ccc(O)cc2C1 (centres undefined)	CHX counter 42, Shiga toxin inh active
COc1ccc2nc(NC(=O)c3ccccc3C(=O)O)sc2c1	none
CCN1C(=O)[C@@H]2[C@@H](c3ccc(SC4CCCCC4)cc3)N3CCCC[C@@]3(C(=O)OC)[C@@H]2C1=O	none (no result: NS1 inh, CHX counter, Shiga toxin inh)
CC(C)(C)c1ccc(C(=O)C2CCCN(C(=O)CCn3cncn3)C2)cc1 (centres undefined)	none
O=C(NC(=S)N1CCCc2ccccc21)c1ccc(Br)cc1	CHX counter 21.8
Cc1ccc(CNCC(O)c2ccccc2)s1 (centres undefined)	CHX counter 13.5
Cc1cccc(NC(=O)c2cc(-c3ccc(C)c(C)c3O)n[nH]2)c1	CHX counter 49, Shiga toxin inh 92
NNc1ccccc1C(F)(F)F	CHX counter 28 (no result: NS1 inh)
CC(=O)Nc1cccc(C(=O)OCC(=O)c2ccccc2Cl)c1	CHX counter 35, Shiga toxin inh 125 (no result: NS1 inh)
COc1ccc(C(=O)Cc2cc3ccccc3oc2=O)cc1	CHX counter 28, Shiga toxin inh 61
CCCc1cc(=O)[nH]c(SCC(=O)Nc2ccc(OCc3ccccc3)cc2)n1	none (no result: NS1 inh, CHX counter, Shiga toxin inh)
O=C(NCc1nc2ccccc2[nH]1)C1=C[C@@H](c2ccc3c(c2)OCO3)C[C@@H](OCc2ccc(CO)cc2)O1	none
O=C(CCc1ccccc1)Nc1cccnc1Cl	CHX counter 18
CC(C)CN1C(=O)c2ccc(C(=O)Nc3c[nH]c(=O)[nH]c3=O)cc2C1=O	none (no result: NS1 inh)
COc1ccc(/C=N/NC(=O)c2nnn(-c3nonc3N)c2-c2cccs2)cc1OC	none
Cc1ccc(/C=C/C(=O)NC2=NCCS2)cc1	CHX counter 70, Shiga toxin inh 92
O=C(O)c1ccc(-c2sc(Nc3ccccc3)n[n+]2-c2ccc(F)cc2)cc1	none
CCn1ncc(Br)c1C(=O)Nc1sc2c(c1C(N)=O)CCC2	none
O=C(N/N=C/c1sc(=O)n(Cc2ccc(Br)cc2)c1Cl)c1ccco1	CHX counter 22
COc1ccc(C2=CC(c3ccc(F)cc3)n3nnnc3N2)cc1 (centres undefined)	none
O=C(c1cc2cc(F)ccc2[nH]1)N1CCc2ccccc21	CHX counter 34, Shiga toxin inh 74
COc1ccc(-c2cc(C(=O)Nc3ccc(C)c(N)c3)c3ccccc3n2)cc1	CHX counter 18.8, Shiga toxin inh 118.1
CCN(CC)C(=O)Cn1cc(C(=O)C(=O)Nc2ccc3c(c2)OCCO3)c2ccccc21	NS1 inh inconclusive, CHX counter 48, Shiga toxin inh 103
O=C(c1cccnc1)n1nc(-c2ccco2)nc1NCc1cccs1	CHX counter 37, Shiga toxin inh 124
O=c1cccccc1NCc1ccccc1	NS1 inh inconclusive, CHX counter 26
CC1CCC(N2CCN(C(=O)c3ccccc3F)CC2)CC1 (centres undefined)	none
Cc1ccc2cc(CCNC(=O)c3ccco3)c(=O)[nH]c2c1C	CHX counter 61.5, Shiga toxin inh active
On1onc2c3cc(-c4ccccc4)nc3ccc21	CHX counter 69, Shiga toxin inh 128
Cc1nn(CC2CC2)c(=O)n1-c1ccc(Oc2ccccc2)cc1	none
C/C(=N\NC(=S)NCc1ccccc1)c1ccc2c(c1)OCCO2	Shiga toxin inh 93 (no result: NS1 inh)
O=C(CSc1nc(-c2ccccc2Cl)ns1)NCc1ccco1	none
C#CC(CC)(CC)NC(=S)Nc1ccc(S(N)(=O)=O)cc1	CHX counter 12, Shiga toxin inh 44
Cn1c(=O)c2cc(S(=O)(=O)Nc3ccc4c(c3)OCO4)ccc2n(C)c1=O	none
N/C(=N\OC(=O)COc1ccc(Br)cc1Cl)c1ccccn1	CHX counter 50
CC(=Nc1ccc(Br)cc1)c1sc2ccccc2c1O	CHX counter 60, Shiga toxin inh 111
CCOc1ccc(N(CC(=O)NCc2ccc(F)cc2)C(=O)CCC(=O)Nc2nccs2)cc1	none
COc1ccc(CNCc2ccccc2[N+](=O)[O-])cc1OC	none (no result: Shiga toxin inh)
O=c1cccc2n1Cc1cc3ccccc3nc1-2	CHX counter 39, Shiga toxin inh 38
CCCSc1ncc(Cl)c(C(=O)Nc2ccc(S(=O)(=O)Nc3ncccn3)cc2)n1	none
COc1cccc(-c2noc(C3CCCN(S(=O)(=O)c4cccc(Cl)c4C)C3)n2)c1 (centres undefined)	none
Clc1ccc2nc(CSc3nnc(-c4c[nH]c5ccccc45)o3)cn2c1	none (no result: CHX counter, SARS PLP yeast, Shiga toxin inh)
O=C(c1cc([N+](=O)[O-])cc([N+](=O)[O-])c1)N1CCCc2ccccc21	none
O=C(COC(=O)C1CC(=O)N(c2ccc3c(c2)OCCO3)C1)NC1CCCc2ccccc21 (centres undefined)	CHX counter 19.6, Shiga toxin inh 44.8
Cc1ccnc(SCC(=O)NC2CC2)n1	SARS PLP yeast inconclusive
CCn1c(=O)c2sccc2n2c(CCCC(=O)NCc3cccnc3)nnc12	none
CC(C)CC(=O)Nc1ccc2ccccc2c1	Shiga toxin inh 92.3!
COCc1cc(=O)n2[nH]c(-c3ccccc3)cc2n1	CHX counter 23
COc1ccc(CNC(=O)c2ccc(NC(=O)C3=CSCCO3)cc2)cc1	CHX counter 27.5, Shiga toxin inh 70.6
CCOC(=O)c1ccc(NC(=O)CN2C(=O)C(C)SC(C)C2=O)cc1 (centres undefined)	none
CC(C)(C)c1ccc(O)c(N=Cc2cc(Br)ccc2O)c1	CHX counter 20.1, Shiga toxin inh 30.6
COc1ccc2nc(/N=C/c3c(C)[nH]n(-c4ccc(C)cc4)c3=O)sc2c1	CHX counter 17
Cc1cc(C)c2c(c1)C1C=CCC1C(c1ccc(S(=O)(=O)N3CCOCC3)cc1)N2 (centres undefined)	none
CC(NC(=O)c1ccc(C#N)cc1)C1CC2CCC1C2 (centres undefined)	none
COc1cccc(NC(=O)N2CCOCC2)c1	none
Cc1ccc(NC(=O)CCc2nc3sc4c(c3c(=O)[nH]2)CCCC4)c(Br)c1	none (no result: NS1 inh, CHX counter, Shiga toxin inh)
COc1ccccc1N1CCN(C(=O)c2cc(-c3ccc(F)cc3)[nH]c2C)CC1	none
COCC(C)NS(=O)(=O)c1ccc(C(=O)NCCCn2ccc3ccccc32)cc1 (centres undefined)	none
Cc1ccc2nc(N3CC(=O)Nc4ccccc43)nc(-c3ccccc3)c2c1	none
O=C(NC1=NC2CCCCC2N1)c1ccccc1 (centres undefined)	CHX counter 34, Shiga toxin inh 97
O=C(Nc1ccc(NC(=O)c2cccs2)cc1Cl)c1ccco1	CHX counter 38.0, Shiga toxin inh 95.6 (no result: NS1 inh)
O=C(Nc1ccc(N2CCN(C(=O)c3ccco3)CC2)cc1)c1ccccc1	CHX counter 11.8
CCCn1cnc2c(sc3nc4c(cc32)CSC(C)(C)C4)c1=O	CHX counter 25, Shiga toxin inh 37
NS(=O)(=O)c1ccc(CNC(=O)c2ccc(NS(=O)(=O)c3ccc4[nH]c(=O)[nH]c4c3)cc2)cc1	none (no result: NS1 inh, CHX counter, Shiga toxin inh)
CCc1ccccc1NC(=O)C1(S(=O)(=O)c2ccc(C)cc2)CC1	none
